Data on 13 molecules can be found in PubChem BioAssay (EPA / NIEHS).

SMILES strings stand for the structures. Records with an inconclusive call do not appear. Some compounds were tested as several samples or in several runs, with calls that do not always agree. Activity calls are given as the source filed them. Rule for the calls, unless noted: active = hit-call score of the fitted dose curve at least 0.9, where 1 is the maximum; inconclusive = response in the unintended direction; inactive = score below 0.9.

For test [1], the target named is Estrogen receptor (Homo sapiens) (UniProt P03372). As to the kind of experiment: ATG_hERa_XSP2: Attagene TRANS-FACTORIAL Multi-Species (XSP2) HepG2 Assay for human Estrogen Receptor (ERa) (AID 2283827). The method, boiled down: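 HepG2 cells transiently transfected with multiplexed GAL4-UAS reporters driven by chimeric receptor-Gal4 proteins, dosed 24 h with 3 nM 6-alpha-fluorotestosterone and 1.5 nM norgestrel present. Reporter mRNA by RT-PCR and capillary electrophoresis; gain-of-signal fit versus DMSO.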

In test [2] the target is Peroxisome proliferator-activated receptor gamma (Homo sapiens) (UniProt P37231). As to the kind of experiment: ATG_hPPARg_XSP2: Attagene TRANS-FACTORIAL Multi-Species (XSP2) HepG2 Assay for human Peroxisome Proliferator-activated Receptor gamma (PPARg) (AID 2283829).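 Note: actives raise reporter mRNA above DMSO so AC50 reflects PPARg activation.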 An outline of the steps:
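Reporter transcripts were measured by RT-PCR, fluorescent labeling, HpaI digestion and capillary electrophoresis, relative to DMSO, 24 h post-dosing. Transiently transfected HepG2 expressed NR-Gal4 chimeras regulating GAL4-UAS reporters; medium contained 3 nM 6-alpha-fluorotestosterone plus 1.5 nM norgestrel.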

Test [3] concerns the target mouse Peroxisome Proliferator-activated Receptor gamma (PPARg), Pparg (gene 19016) (UniProt P37238). As to the kind of experiment: ATG_mPPARg_XSP2: Attagene TRANS-FACTORIAL Multi-Species (XSP2) HepG2 Assay for mouse Peroxisome Proliferator-activated Receptor gamma (PPARg) (AID 2283830).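 Note: hits are gains in reporter mRNA above DMSO so AC50 marks activation.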 An outline of the steps:
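HepG2 cells transiently transfected with GAL4-UAS reporter units for chimeric NR-Gal4 proteins including mouse PPARg, exposed 24 h; medium contained 3 nM 6-alpha-fluorotestosterone and 1.5 nM norgestrel. Reporter mRNA quantified by RT-PCR, HpaI digestion and capillary electrophoresis, vs DMSO.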

In test [4] the target is Nuclear receptor subfamily 1 group I member 2 (Mus musculus) (UniProt O54915). Nature of the test: ATG_mPXR_XSP2: Attagene TRANS-FACTORIAL Multi-Species (XSP1) HepG2 Assay for mouse Pregnane X Receptor (PXR) (AID 2283831). The method, boiled down:
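Reporter transcripts measured after 24 h dosing by RT-PCR with 6-FAM labelling, HpaI digestion and capillary electrophoresis. Transiently transfected HepG2 with NR-Gal4 chimeras; increase over DMSO baseline scored.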

Test [5] addresses zebrafish Thyroid Hormone Receptor alpha (TRa), thraa (gene 30670) (UniProt Q98867). As to the kind of experiment: ATG_zfTRa_XSP2: Attagene TRANS-FACTORIAL Multi-Species (XSP1) HepG2 Assay for zebrafish Thyroid Hormone Receptor alpha (TRa) (AID 2283832).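 Note: actives raise zebrafish TRa-Gal4 reporter transcript above DMSO baseline.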 The method, boiled down:
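Transient transfection of human HepG2 with GAL4-UAS reporter units, then 24 h chemical treatment. RNA isolated, reverse-transcribed, PCR-amplified, FAM-labelled, HpaI-digested and run on capillary electrophoresis. Gain-of-signal relative to DMSO.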

The test system of test [6] is turtle Thyroid Hormone Receptor, alpha (TRa), gene 101949057. Nature of the test: ATG_trTRa_XSP2: Attagene TRANS-FACTORIAL Multi-Species (XSP1) HepG2 Assay for turtle Thyroid Hormone Receptor, alpha (TRa) (AID 2283834).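 Note: hits raise reporter mRNA over the DMSO baseline so AC50 marks activators.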 The method, boiled down:
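Turtle TRa-Gal4 chimera activity in transfected human HepG2 cells: reporter transcripts quantified by RT-PCR, 6-FAM labelling and capillary electrophoresis 24 h post-dosing; positive direction versus DMSO, medium containing 3 nM 6-alpha-fluorotestosterone and 1.5 nM norgestrel.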

A short description of test [7]: ATG_M_61_XSP2: Attagene TRANS-FACTORIAL Multi-Species (XSP2) HepG2 Assay for M61 Transcription Factor (Internal Marker) (AID 2283835; active = hit-call score of the fitted dose curve at least 0.9, where 1 is the maximum; inactive = score below 0.9;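 note: reporter mRNA of an internal background marker read by RT-PCR and capillary electrophoresis; active means a rise in signal above the DMSO baseline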). The method, boiled down:
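HepG2 cells transiently transfected with multiple GAL4-UAS reporter units; 3 nM 6-alpha-fluorotestosterone and 1.5 nM norgestrel present to stimulate androgen receptor. After 24 h compound exposure, reporter mRNA measured by RT-PCR and capillary electrophoresis fluorescence, gain-of-signal versus DMSO baseline.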

Test [8] deals with zebrafish Thyroid Hormone Receptor beta (TRb), thrb (gene 30607) (UniProt Q9PVE4). Nature of the test: ATG_zfTRb_XSP2: Attagene TRANS-FACTORIAL Multi-Species (XSP1) HepG2 Assay for zebrafish Thyroid Hormone Receptor beta (TRb) (AID 2283836). The method, boiled down:
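Human liver HepG2, transient MRTU transfection (NR-Gal4 chimeras, GAL4-UAS reporters); 24 h compound exposure; total RNA → oligo(dT) RT → PCR → 6-FAM label → HpaI cut → CE fluorescence. DMSO = negative control/baseline.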

A short description of test [9]: ATG_XTT_Cytotoxicity_XSP2: Cytotoxicity Assessment in the Attagene TRANS-FACTORIAL Multi-Species (XSP2) HepG2 Assay (AID 2283837). The method, boiled down:
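HepG2 cells, transiently transfected with multiple reporter constructs, exposed to chemical for 24 h. Cell number assessed with XTT fluorescence read-out; loss of signal fitted relative to DMSO.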

In test [10] the target is human Thyroid hormone Receptor alpha (TRa), THRA (gene 7067) (UniProt P10827). Nature of the test: ATG_hTRa_XSP2: Attagene TRANS-FACTORIAL Multi-Species (XSP2) HepG2 Assay for human Thyroid hormone Receptor alpha (TRa) (AID 2283838). An outline of the steps: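 HepG2 cells were transiently transfected with GAL4-UAS reporter units for chimeric human TRa-Gal4 and dosed for 24 hours, with 3 nM 6-alpha-fluorotestosterone and 1.5 nM norgestrel present. Reporter mRNA was quantified by RT-PCR, FAM labelling and capillary electrophoresis, with gain of signal fitted versus DMSO.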

Test [11] deals with frog Thyroid hormone Receptor alpha (TRa), thra-a (gene 397942) (UniProt P15204). As to the kind of experiment: ATG_frTRa_XSP2: Attagene TRANS-FACTORIAL Multi-Species (XSP2) HepG2 Assay for frog Thyroid hormone Receptor alpha (TRa) (AID 2283839). The method, boiled down:
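Reporter transcripts were measured by RT-PCR with capillary electrophoresis after 24 h dosing of HepG2 carrying transiently transfected multi-reporter units, including a chimeric frog TRa-GAL4 construct. Activity was taken as increase over DMSO vehicle.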

Test [12] has as its system Sodium/Iodide Symporter (NIS), SLC5A5 (gene 6528). As to the kind of experiment: CPHEA_Stoker_NIS_Inhibition_RAIU: CPHEA's Radioactive Iodide Uptake (RAIU) Assay for Sodium/Iodide Symporter (NIS) Inhibition, Stoker and Laws Labs (AID 2283841). The method, boiled down: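 Iodide uptake read as CPM of intracellular 125I (final 329 pM) after 2 h room-temperature exposure in HEPES-buffered HBSS, pH 7.4. Human NIS-expressing HEK293T cells; six concentrations 0.001–100 uM, 0.5% DMSO, normalised to DMSO wells.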

Test [13] is described as follows: CPHEA_Stoker_NIS_Cytotoxicity: Cytotoxicity Assessment for CPHEA's Radioactive Iodide Uptake (RAIU) Assay for Sodium/Iodide Symporter (NIS) Inhibition, Stoker and Laws Labs (AID 2283897).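 For AC50: active means loss of ATP signal versus DMSO meaning cytotoxicity.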 The method, boiled down:
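CellTiter-Glo ATP luminescence gauged viability in HEK293T cells expressing human NIS after 2 h chemical exposure. Concentrations ran 0.001–100 uM in 0.5% DMSO; DMSO served as baseline for the loss-of-signal fit.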

The nature of test [14]: CEETOX_H295R_OHPREG_noMTC: CeeTox H295R High-throughput Steroidogenesis Assay for OH-Pregnenolone (OHPREG), maximum tolerated concentration (MTC) filtered results only (AID 2283912; active = hit-call score of the fitted dose curve at least 0.9, where 1 is the maximum; inactive = score below 0.9). As to conditions: actives raise or lower the signal. An outline of the steps:
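H295R human adrenal cells, forskolin-prestimulated (10 uM, 48 h), then exposed to test chemical in 0.1% DMSO for 48 h. 17alpha-hydroxypregnenolone in medium measured by HPLC-MS/MS after MTBE extraction; bidirectional fit versus DMSO, concentrations not MTC-filtered.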

Test [15] can be described thus: CEETOX_H295R_OHPROG_noMTC: CeeTox H295R High-throughput Steroidogenesis Assay for OH-Progesterone (OHPROG), maximum tolerated concentration (MTC) filtered results only (AID 2283914; active = hit-call score of the fitted dose curve at least 0.9, where 1 is the maximum; inactive = score below 0.9). As to conditions: actives raise or lower the signal. The method, boiled down:
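H295R human adrenal cells prestimulated 48 h with 10 uM forskolin, then exposed 48 h to test chemical (0.1% DMSO final). Medium 17alpha-hydroxyprogesterone extracted with MTBE, quantified by HPLC-MS/MS; bidirectional fit versus DMSO, concentrations not MTC-filtered.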

A short description of test [16]: CEETOX_H295R_ANDR_noMTC: CeeTox H295R High-throughput Steroidogenesis Assay for Androstenedione (ANDR), maximum tolerated concentration (MTC) filtered results only (AID 2283915; active = hit-call score of the fitted dose curve at least 0.9, where 1 is the maximum; inactive = score below 0.9). As to conditions: actives raise or lower the signal. An outline of the steps:
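H295R cells, passage 10 or below, prestimulated 48 h with 10 uM forskolin, then exposed 48 h to chemical in 0.1% DMSO. Medium androstenedione extracted with MTBE, quantified by HPLC-MS/MS; concentrations not MTC-filtered; bidirectional fit versus DMSO.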

Chain of Peroxisome proliferator-activated receptor gamma (Homo sapiens) (P37231 whole entry, looked up, the tested form may be a part): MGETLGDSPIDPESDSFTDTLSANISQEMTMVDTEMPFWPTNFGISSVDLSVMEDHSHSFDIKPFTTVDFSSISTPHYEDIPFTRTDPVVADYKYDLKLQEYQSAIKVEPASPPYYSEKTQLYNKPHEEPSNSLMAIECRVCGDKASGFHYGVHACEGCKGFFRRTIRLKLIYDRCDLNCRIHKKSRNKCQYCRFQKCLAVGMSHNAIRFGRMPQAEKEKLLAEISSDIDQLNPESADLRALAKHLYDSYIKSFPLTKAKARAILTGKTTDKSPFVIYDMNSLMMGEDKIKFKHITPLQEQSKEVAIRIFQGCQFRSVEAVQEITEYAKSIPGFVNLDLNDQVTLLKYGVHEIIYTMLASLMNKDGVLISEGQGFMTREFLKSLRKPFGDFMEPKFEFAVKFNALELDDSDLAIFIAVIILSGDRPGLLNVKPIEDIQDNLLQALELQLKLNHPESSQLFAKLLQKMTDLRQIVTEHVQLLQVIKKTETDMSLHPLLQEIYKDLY
Chain of human Thyroid hormone Receptor alpha (TRa), THRA (gene 7067) (P10827 whole entry, looked up, the tested form may be a part): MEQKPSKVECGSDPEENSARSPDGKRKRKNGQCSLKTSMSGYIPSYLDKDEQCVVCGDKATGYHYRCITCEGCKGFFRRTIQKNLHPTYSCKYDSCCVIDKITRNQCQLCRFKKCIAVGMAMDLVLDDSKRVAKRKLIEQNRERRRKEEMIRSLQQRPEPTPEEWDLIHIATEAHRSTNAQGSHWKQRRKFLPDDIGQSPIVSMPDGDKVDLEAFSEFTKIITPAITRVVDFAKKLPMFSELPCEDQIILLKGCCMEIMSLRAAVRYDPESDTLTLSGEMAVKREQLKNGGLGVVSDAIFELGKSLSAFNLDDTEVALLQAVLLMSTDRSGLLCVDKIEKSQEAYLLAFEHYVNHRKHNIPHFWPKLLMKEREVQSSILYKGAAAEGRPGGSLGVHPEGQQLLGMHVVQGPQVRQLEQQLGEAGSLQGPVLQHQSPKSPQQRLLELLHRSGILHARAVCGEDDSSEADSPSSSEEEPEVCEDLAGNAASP
Chain of Estrogen receptor (Homo sapiens) (P03372 whole entry, looked up, the tested form may be a part): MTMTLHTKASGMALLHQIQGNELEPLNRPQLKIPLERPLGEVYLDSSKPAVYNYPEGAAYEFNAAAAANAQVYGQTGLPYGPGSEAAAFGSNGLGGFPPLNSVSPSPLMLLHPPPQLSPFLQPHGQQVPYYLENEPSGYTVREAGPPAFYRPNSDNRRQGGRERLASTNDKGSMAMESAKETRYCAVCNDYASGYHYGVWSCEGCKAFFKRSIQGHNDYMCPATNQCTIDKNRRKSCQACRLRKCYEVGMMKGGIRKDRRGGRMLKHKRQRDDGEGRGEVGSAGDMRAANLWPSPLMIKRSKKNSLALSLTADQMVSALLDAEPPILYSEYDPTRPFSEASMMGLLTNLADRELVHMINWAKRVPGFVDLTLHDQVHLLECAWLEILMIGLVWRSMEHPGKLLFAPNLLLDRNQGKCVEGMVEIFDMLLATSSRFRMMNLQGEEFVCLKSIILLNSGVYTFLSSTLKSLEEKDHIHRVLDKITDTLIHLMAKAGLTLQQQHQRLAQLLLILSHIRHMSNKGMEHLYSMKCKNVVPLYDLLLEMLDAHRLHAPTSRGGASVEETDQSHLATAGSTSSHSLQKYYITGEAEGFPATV
Chain of mouse Peroxisome Proliferator-activated Receptor gamma (PPARg), Pparg (gene 19016) (P37238 whole entry, looked up, the tested form may be a part): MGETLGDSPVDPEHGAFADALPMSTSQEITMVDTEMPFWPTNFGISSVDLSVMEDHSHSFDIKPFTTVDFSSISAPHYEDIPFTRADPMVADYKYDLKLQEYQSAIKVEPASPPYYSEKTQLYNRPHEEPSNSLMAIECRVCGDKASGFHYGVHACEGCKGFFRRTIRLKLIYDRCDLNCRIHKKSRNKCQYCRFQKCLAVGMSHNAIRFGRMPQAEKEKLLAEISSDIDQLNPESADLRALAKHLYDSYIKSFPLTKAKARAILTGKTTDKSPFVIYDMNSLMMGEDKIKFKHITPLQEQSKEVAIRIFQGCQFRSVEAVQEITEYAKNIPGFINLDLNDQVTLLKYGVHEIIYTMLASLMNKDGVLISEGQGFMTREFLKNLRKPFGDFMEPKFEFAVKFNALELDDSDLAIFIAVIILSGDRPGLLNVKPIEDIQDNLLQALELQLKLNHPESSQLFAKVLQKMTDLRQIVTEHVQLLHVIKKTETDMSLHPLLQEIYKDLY
Chain of Nuclear receptor subfamily 1 group I member 2 (Mus musculus) (O54915 whole entry, looked up, the tested form may be a part): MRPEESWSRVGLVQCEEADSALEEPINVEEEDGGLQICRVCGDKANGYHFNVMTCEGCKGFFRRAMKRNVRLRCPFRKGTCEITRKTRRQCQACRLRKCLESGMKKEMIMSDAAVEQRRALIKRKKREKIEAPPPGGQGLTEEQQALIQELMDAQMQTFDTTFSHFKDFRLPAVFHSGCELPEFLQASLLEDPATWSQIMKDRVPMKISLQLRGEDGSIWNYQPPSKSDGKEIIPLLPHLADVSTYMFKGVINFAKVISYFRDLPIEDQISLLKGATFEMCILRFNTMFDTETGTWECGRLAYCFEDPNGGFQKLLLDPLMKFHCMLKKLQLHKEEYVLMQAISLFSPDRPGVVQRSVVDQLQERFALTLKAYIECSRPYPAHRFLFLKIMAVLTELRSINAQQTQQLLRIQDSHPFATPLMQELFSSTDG
Chain of zebrafish Thyroid Hormone Receptor alpha (TRa), thraa (gene 30670) (Q98867 whole entry, looked up, the tested form may be a part): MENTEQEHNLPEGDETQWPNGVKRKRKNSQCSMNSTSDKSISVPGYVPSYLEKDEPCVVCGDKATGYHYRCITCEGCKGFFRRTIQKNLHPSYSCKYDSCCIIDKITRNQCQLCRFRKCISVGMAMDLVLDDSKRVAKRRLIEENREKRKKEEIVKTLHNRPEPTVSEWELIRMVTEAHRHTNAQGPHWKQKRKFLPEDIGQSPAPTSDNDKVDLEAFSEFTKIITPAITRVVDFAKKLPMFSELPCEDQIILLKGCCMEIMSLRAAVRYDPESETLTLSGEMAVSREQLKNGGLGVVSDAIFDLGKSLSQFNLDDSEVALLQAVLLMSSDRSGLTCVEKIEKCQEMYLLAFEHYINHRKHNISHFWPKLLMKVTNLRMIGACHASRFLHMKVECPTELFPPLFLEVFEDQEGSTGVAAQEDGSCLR
Chain of frog Thyroid hormone Receptor alpha (TRa), thra-a (gene 397942) (P15204 whole entry, looked up, the tested form may be a part): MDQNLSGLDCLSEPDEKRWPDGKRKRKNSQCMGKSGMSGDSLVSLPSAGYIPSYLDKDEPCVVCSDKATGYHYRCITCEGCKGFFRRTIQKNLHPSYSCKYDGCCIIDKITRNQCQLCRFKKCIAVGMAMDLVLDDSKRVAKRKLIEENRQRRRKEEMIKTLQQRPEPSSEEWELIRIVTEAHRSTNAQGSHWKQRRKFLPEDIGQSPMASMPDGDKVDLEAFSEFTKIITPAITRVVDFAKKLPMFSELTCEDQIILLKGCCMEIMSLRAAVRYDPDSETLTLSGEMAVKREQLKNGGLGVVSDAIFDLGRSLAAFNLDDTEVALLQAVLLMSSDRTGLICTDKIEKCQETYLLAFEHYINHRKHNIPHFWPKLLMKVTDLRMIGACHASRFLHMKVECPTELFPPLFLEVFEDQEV
Chain of zebrafish Thyroid Hormone Receptor beta (TRb), thrb (gene 30607) (Q9PVE4 whole entry, looked up, the tested form may be a part): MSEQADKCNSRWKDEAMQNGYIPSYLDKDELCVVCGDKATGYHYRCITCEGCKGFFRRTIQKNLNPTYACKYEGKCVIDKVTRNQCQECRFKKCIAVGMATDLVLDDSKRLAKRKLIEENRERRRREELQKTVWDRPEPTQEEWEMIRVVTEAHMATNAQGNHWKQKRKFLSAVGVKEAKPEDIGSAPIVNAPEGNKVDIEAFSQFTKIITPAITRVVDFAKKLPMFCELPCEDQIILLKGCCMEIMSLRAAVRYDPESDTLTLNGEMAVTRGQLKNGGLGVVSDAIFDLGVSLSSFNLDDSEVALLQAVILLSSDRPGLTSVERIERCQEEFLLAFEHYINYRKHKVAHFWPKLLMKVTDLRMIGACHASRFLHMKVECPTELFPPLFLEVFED

One may read the AC50 as the midpoint of the concentration-response curve, whichever way the signal moves. Turning to `CC(C)(C)c1ccc(S)cc1`, the outcome in [1], in test [2], in [3], in test [4], in test [5] and in [6] was inactive. Moreover, the call in test [7], in test [8], in [9], in test [10] and in test [11] was inactive. Also, the AC50 in [2] was 3.68 µM (active).

Consider `CCCCCCCCCO`, for which the result in [12] and in test [13] was inactive.

Take `CCCCCC1C(=O)CCC1CC(=O)OC` (configuration not stated): the molecule was called inactive in [14] and in [15].

For the molecule `CC(=O)N(C)C`, the result in test [12] was inactive.

Turning to `COC(=O)c1ccc(C(=O)OC)cc1`, the molecule was classed as inactive in test [14] and in test [15].

On to `O=C(c1ccc(OCCN2CCCCC2)cc1)c1c(-c2ccc(O)cc2)sc2cc(O)ccc12`, for which the AC50 in test [13] is 9.92 µM (active).

As for `O=C(OCc1ccccc1)c1ccccc1O`, in test [12], the AC50 was 9.92 µM (active). In addition, the result in test [13] was inactive.

On to `CCCCCCCCOS(=O)(=O)O`, for which the outcome in test [13] was inactive.

Take `CC(=O)OC/C=C(C)/C=C/C=C(C)/C=C/C1=C(C)CCCC1(C)C`: the molecule was classed as inactive in test [14] and in test [15].

For `CCCCCCOc1ccc(O)cc1`, the outcome in [12] and in test [13] was inactive.

Turning to `COc1cc(OC)c2ccc(=O)oc2c1`, the outcome in test [14] and in test [16] was inactive.

`C=C(C)C(=O)OCCC(F)(F)C(F)(F)C(F)(F)C(F)(F)C(F)(F)C(F)(F)C(F)(F)C(F)(F)F`: the outcome in test [12] was inactive.

Consider `CC(=O)C1=C(C)[C@@H]2C[C@@]3(C1)[C@H](C)CC[C@H]3C2(C)C`, for which the outcome in test [12] and in [13] was inactive.
